Data as given in PubChem BioAssay (NCI).
The panel holds about 79,000 compounds, 15% with a hit somewhere; the sample as a whole holds those more often. No stated cut-off is given here; in the data, active means growth inhibition above about 70%; inactive means the rest.

Assays:
[1] = NCI Yeast Anticancer Drug Screen. Data for the rad52 strain (AID 147);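 further: 0% = growth of vehicle-treated control cultures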; conditions: S. cerevisiae rad52 mutant growth inhibition, stronger effect = higher value
Summary of the method: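 The repair-mutant yeast strain was incubated with compounds, then growth was read and inhibition derived relative to vehicle.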

[2] = NCI Yeast Anticancer Drug Screen. Data for the wt1 strain (AID 149);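 further: 0% = growth of vehicle-treated wt1 cultures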; conditions: S. cerevisiae wt1 strain (SPY 50644) growth inhibition, stronger effect = higher value
Summary of the method: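 Vehicle-normalised growth inhibition; strain wt1; compound exposure.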

[3] = NCI Yeast Anticancer Drug Screen. Data for the rad50EPP+ strain (AID 151);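 further: 0% = growth of vehicle-treated control cultures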; conditions: S. cerevisiae rad50 mutant strain, stronger effect = higher value
Summary of the method: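 Vehicle-normalised growth inhibition; rad50EPP+ yeast strain, altered in DNA damage repair, compound-treated.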

[4] = NCI Yeast Anticancer Drug Screen. Data for the mgt1 strain (AID 153); conditions: S. cerevisiae mgt1 mutant growth inhibition, stronger effect = higher value
Summary of the method: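 Vehicle-normalized growth inhibition is determined in mgt1 yeast, a strain selected for a defined alteration in DNA repair or cell cycle control.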

[5] = NCI Yeast Anticancer Drug Screen. Data for the rad50 strain (AID 155);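 further: 0% = growth of vehicle-only cultures of the same strain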; conditions: S. cerevisiae rad50 strain growth inhibition, stronger effect = higher value
Summary of the method: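 A DNA repair-deficient yeast mutant serves as the test organism; compound-induced growth inhibition is calculated against vehicle-treated cells.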

[6] = NCI Yeast Anticancer Drug Screen. Data for the mec2-1 strain (AID 157); conditions: S. cerevisiae mec2-1 strain, stronger effect = higher value
Summary of the method: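 Mutant yeast (mec2-1) grown with compound; growth inhibition relative to vehicle control reported.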

[7] = NCI Yeast Anticancer Drug Screen. Data for the rad14 strain (AID 159);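 further: 0% = growth of vehicle-treated control cultures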; conditions: S. cerevisiae rad14 strain growth inhibition, stronger effect = higher value
Summary of the method: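 Vehicle-treated cultures served as the baseline for growth inhibition of a DNA repair-mutant yeast strain exposed to each compound.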

[8] = NCI Yeast Anticancer Drug Screen. Data for the sgs1 mgt1 strain (AID 161);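 further: 0% = growth of cultures given vehicle only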; conditions: S. cerevisiae sgs1 mgt1 strain, stronger effect = higher value
Summary of the method: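 Percent growth inhibition was derived by comparing compound-exposed mutant yeast with vehicle-exposed cultures. The strain carries alterations in DNA damage repair.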

[9] = NCI Yeast Anticancer Drug Screen. Data for the CLN2oe strain (AID 163);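 further: 0% = growth of vehicle-only control cultures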; conditions: S. cerevisiae CLN2oe strain, stronger effect = higher value
Summary of the method: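 Compounds are applied to yeast harbouring a defined cell-cycle control change; reduced growth compared with vehicle-treated controls gives the value.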

[10] = NCI Yeast Anticancer Drug Screen. Data for the cln2 rad14 strain (AID 165);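 further: 0% = growth equal to vehicle treated cultures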; conditions: S. cerevisiae cln2 rad14 strain, stronger effect = higher value
Summary of the method: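 Readout is yeast growth inhibition versus vehicle-treated controls, using a strain with cln2 and rad14 alterations exposed to compound.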

[11] = NCI Yeast Anticancer Drug Screen. Data for the bub3 strain (AID 167); conditions: S. cerevisiae bub3 mutant strain, stronger effect = higher value
Summary of the method: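 Inhibition values come from growth of compound-treated mutant yeast normalised to vehicle-treated controls.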

[12] = NCI Yeast Anticancer Drug Screen. Data for the wt2 strain (AID 169);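 further: 0% = growth of vehicle-treated yeast cultures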; conditions: S. cerevisiae wt2 strain growth inhibition, stronger effect = higher value
Summary of the method: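 Against vehicle-treated controls, the growth of yeast exposed to each compound was compared, and the inhibition was recorded.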

[13] = NCI Yeast Anticancer Drug Screen. Data for the mlh1 strain (AID 171);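 further: 0% = growth of vehicle-treated control cultures of the same strain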; conditions: S. cerevisiae mlh1 strain growth inhibition, stronger effect = higher value
Summary of the method: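 Measured: yeast growth. Reference: vehicle-treated controls. Organism: strain with a defined alteration affecting DNA damage repair or cell cycle control, treated with compound.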

[14] = NCI Yeast Anticancer Drug Screen. Data for the sgs1 strain (AID 173);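 further: 0% = growth of vehicle-only control cultures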; conditions: S. cerevisiae sgs1 mutant, stronger effect = higher value
Summary of the method: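 Each compound was added to cultures of the altered yeast strain. Growth was recorded, and inhibition was derived by comparison with vehicle controls.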

[15] = NCI Yeast Anticancer Drug Screen. Data for the mlh1 rad18 strain (AID 175); conditions: S. cerevisiae mlh1 rad18 strain growth inhibition, stronger effect = higher value
Summary of the method: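 Genetically defined yeast (DNA repair-deficient) exposed to compounds; growth inhibition determined relative to vehicle.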

[16] = NCI Yeast Anticancer Drug Screen. Data for the rad18 strain (AID 177); conditions: S. cerevisiae rad18 mutant growth inhibition, stronger effect = higher value
Summary of the method: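 Vehicle-treated cultures served as the baseline for scoring compound-induced growth inhibition in DNA-repair-mutant yeast.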

[17] = at 5.0 µM (retest, dose inferred, filed as 0.5)
[18] = at 50.0 µM (retest, dose inferred, filed as 5.0)

Measured: growth inhibition

O=C(N=Nc1ccccc1Cl)NNc1ccccc1Cl
inactive: [1]; at 1.2 µM 25% | [1]; at 3.7 µM 19% | [1]; at 11.0 µM 13% | [1]; at 33.0 µM 28% | [1]; at 100.0 µM 26% | [2]; at 1.2 µM 4% | [2]; at 3.7 µM 2% | [2]; at 11.0 µM 0% | [2]; at 33.0 µM 5% | [2]; at 100.0 µM 6% | [3]; at 1.2 µM 17% | [3]; at 3.7 µM 19% | [3]; at 11.0 µM 26% | [3]; at 33.0 µM 39% | [3]; at 100.0 µM 20% | [4]; at 1.2 µM -5% | [4]; at 3.7 µM -5% | [4]; at 11.0 µM 3% | [4]; at 33.0 µM -18% | [4]; at 100.0 µM -2% | [5]; at 1.2 µM 8% | [5]; at 3.7 µM 8% | [5]; [17] -15% | [5]; at 11.0 µM -15% | [5]; at 33.0 µM 14% | [5]; [18] 16% | [5]; at 50.0 µM 44.5% | [5]; at 100.0 µM 13% | [6]; at 1.2 µM -1% | [6]; at 3.7 µM 1% | [6]; [17] -15% | [6]; at 11.0 µM 7% | [6]; at 33.0 µM 6% | [6]; [18] 38% | [6]; at 50.0 µM 21.1% | [6]; at 100.0 µM 12% | [7]; at 1.2 µM -3% | [7]; at 3.7 µM -9% | [7]; at 11.0 µM -2% | [7]; at 33.0 µM 5% | [7]; at 100.0 µM 11% | [8]; [17] -18% | [8]; [18] 8% | [8]; at 50.0 µM 26.8% | [9]; at 1.2 µM 7% | [9]; at 3.7 µM -3% | [9]; at 11.0 µM 6% | [9]; at 33.0 µM 22% | [9]; at 100.0 µM 27% | [10]; [17] -25% | [10]; [18] 45% | [10]; at 50.0 µM 47.1% | [11]; at 1.2 µM 2% | [11]; at 3.7 µM 18% | [11]; [17] -40% | [11]; at 11.0 µM 13% | [11]; at 33.0 µM 15% | [11]; [18] 69% | [11]; at 50.0 µM 49.1% | [11]; at 100.0 µM 11% | [12]; at 1.2 µM 0% | [12]; at 3.7 µM 0% | [12]; at 11.0 µM 3% | [12]; at 33.0 µM 7% | [12]; at 100.0 µM 8% | [13]; at 1.2 µM 0% | [13]; at 3.7 µM -4% | [13]; at 11.0 µM 2% | [13]; at 33.0 µM 5% | [13]; at 100.0 µM 4% | [14]; at 1.2 µM 9% | [14]; at 3.7 µM 5% | [14]; at 11.0 µM 9% | [14]; at 33.0 µM 21% | [14]; at 100.0 µM 19% | [15]; [17] -7% | [15]; [18] 41% | [15]; at 50.0 µM 21.6% | [16]; at 1.2 µM 16% | [16]; at 3.7 µM 13% | [16]; at 11.0 µM 8% | [16]; at 33.0 µM 3% | [16]; at 100.0 µM 7%
